# Screens from PubChem BioAssay.
# The list is not random: actives were taken first. Their share in the collection is about 5.7%.
# HT1080-NT tox = kills 2HG-producing HT-1080-NT fibrosarcoma cells; HT-1080-NT fibrosarcoma viability, CellTiter-Glo ATP luminescence, 48 h; AID 686970; Potency, µM (top dose mostly 46.1 µM), inactives show at the top dose activity, negative = less viability, hits mostly cytotoxic; actives 1.6% (n = 360,000);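 note: NT is the 2HG producing partner of a matched IDH1 knockdown line; 0% = DMSO-treated cells and -100% = media-only wells without cells; nearly all actives have a fitted effect of over 55% in size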
#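 750 cells/well, RPMI + 5% FBS; 2 h settle, compound pin-transfer, 48 h at 37 degrees C. CellTiter-Glo 10 min RT, luminescence. Normalized to DMSO and media-only wells.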
# HT1080 IDH1KD tx = kills HT-1080 cells with IDH1 knockdown; actives 2% (n = 360,000); HT-1080 IDH1 knockdown viability, ATP luminescence, 48 h; Potency, µM (highest dose often 46.1 µM), inactives show at the highest dose activity, negative = toxicity, actives largely listed as cytotoxic;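 note: 0% = DMSO wells and -100% = cell-free medium wells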
#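 HT-1080-IDH1KD cells (IDH1 knocked down), 750/well in RPMI with 5% FBS, treated with compound 48 h at 37 degrees C. Viability by CellTiter-Glo luminescence, normalised to DMSO and no-cell wells; concentration-response curves classed.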
# KB-3-1 tox = kills parental KB-3-1 adenocarcinoma cells; actives 1.4% (n = 400,000); Potency, µM (top dose mostly 46.1 µM), most hits filed as cytotoxic; KB-3-1 viability, CellTiter-Glo ATP luminescence, 72 h; note: nearly all actives have a fitted effect of over 60% in size
#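 KB-3-1 cells, DMEM (no phenol red) + 10% FBS; compound by pin transfer, 72 h, 37 °C. Readout: CellTiter-Glo luminescence after 10 min. Data normalized, curve-fitted.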
# KB-V1 MDR tox = KB-V1 MDR subline cytotoxicity. actives 3.4% (n = 400,000). Potency, µM (top dose mostly 46.1 µM), hits mostly cytotoxic. KB-V1 MDR cells viability, CellTiter-Glo, 72 h; note: nearly all actives have a fitted effect of over 60% in size
#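 Cytotoxicity via CellTiter-Glo luminescence after 72 h compound exposure at 37 degrees C. Cells: drug-selected KB-V1 line, DMEM phenol-red free plus 10% FBS. Compounds tested at multiple concentrations; normalized data fitted to concentration-effect curves.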
# * = called active by the depositor; i = inactive; ? = inconclusive; / = no result shown; [ ] = dose if it differs, or a comment. Calls come from the whole dose curve; as a rule, active = well fitted curve in the direction sought with a large enough effect; inconclusive = small, poorly fitted or top-dose-only effect, or another doubt; inactive = no such curve, though single readings can be large; an effect the other way counts as inactive or inconclusive. Unless noted, % is set by controls: 0 for no effect and ±100 for the full control effect; potency is the fitted concentration of half-maximal effect.
SMILES,HT1080-NT tox,HT1080 IDH1KD tx,KB-3-1 tox,KB-V1 MDR tox
CCN(CC)C(=O)C1CCCc2c1[nH]c1ccc(Cl)cc21 (configuration not stated),-21%,-23%,6.5µM*,i
Cc1cc(=O)n2c(C(=O)Nc3ccc(Br)cc3)c(C(=O)Nc3ccccc3)sc2n1,/,/,i,i
Cc1cc(C)c2[nH]c(=O)c(C(c3nnnn3C(C)(C)C)N(Cc3ccco3)CC3CCCO3)cc2c1 (configuration not stated),12%,-3%,i,i
Cc1ccc(C)c(NC(=O)Cn2c(=O)n(CCCS(=O)(=O)C3CCCCC3)c(=O)c3ccccc32)c1,/,/,?,i
Cc1cc(C)nc(/N=C(\N)Nc2ccc(OCCC(C)C)cc2)n1,15µM*,23µM*,?,?
Cc1cc(C(=O)N/N=C/c2c(CO)cnc(C)c2O)c2ccccc2n1,?,21µM*,?,i
O=C(C[n+]1cccc2cccc(O)c21)c1ccc(Br)cc1,/,/,i,i
Cc1ccc2nc(/C(C#N)=C\c3ccc([N+](=O)[O-])o3)[nH]c2c1,?,2µM*,i,i
CCOC(=O)c1sc(Nc2nc(C)cc(C)n2)nc1C,-5%,1%,?,9.2µM*
CC(OC(=O)Cn1[nH]c(=O)c2ccccc2c1=O)C(=O)NC1(C#N)CCCCC1 (configuration not stated),0%,-2%,i,i
CN(C(=O)NC1CCCCC1)[C@H]1C[C@H]2c3[nH]c4ccccc4c3CCN2C(=O)[C@H]1CO,-20%,-25%,6.5µM*,i
Cc1ccc(-c2nc3cc(N)ccc3o2)cc1,-13%,-11%,i,i
Cc1cccc(NC(=S)N2CCn3cccc3C2c2cccnc2)c1 (configuration not stated),6%,4%,i,16µM*
COc1ccc(OC)c(NC(=O)CSc2nnc(-c3cccnc3)s2)c1,18µM*,18µM*,i,i
CC(=O)c1ccc(OCC(=O)N2CCCC2c2ccc3c(c2)OCCCO3)cc1 (configuration not stated),5%,12%,i,i
O=C(Nc1ccc(-c2nnc3n2CCCCC3)cc1)c1cc2ccccc2o1,0%,-6%,i,i
Cc1ccc(C)c(N2CCN(C3CCCCC3NS(=O)(=O)c3ccccc3)CC2)c1 (configuration not stated),9%,0%,16µM*,i
Cc1cc(C(=O)COc2ccccc2C(N)=O)c(C)n1CC1CCCO1 (configuration not stated),?,?,i,4.6µM*
CCOC(=O)C1CCCN(C(=O)C2CCN(S(=O)(=O)c3cccs3)CC2)C1 (configuration not stated),7%,16%,21µM*,i
Cc1cccc(N2CCN(C(=O)C3CCCN(S(=O)(=O)c4ccc5c(c4)oc(=O)n5C)C3)CC2)c1C (configuration not stated),/,/,7.3µM*,i
COC(/C=C/Nc1ccc(OC)cc1)=C(C#N)C#N,-12%,-1%,i,i
COc1ccccc1CNC(=O)[C@@H]1CCCN1C(=O)C1CCN(S(=O)(=O)c2ccc(C)cc2)CC1,-5%,-11%,i,16µM*
Cc1ccc(-c2csc(=Nc3ccc(F)cc3)n2Cc2ccc3c(c2)OCO3)cc1C,/,/,i,i
COc1ccccc1C1=NN(C(=S)Nc2ccccc2)C(c2ccco2)C1 (configuration not stated),-2%,-6%,?,15µM*
CCOC(=O)C1(Cc2ccccc2C(F)(F)F)CCN(Cc2ccc(COC)o2)CC1,?,?,18µM*,?
SMILES,HT1080-NT tox,HT1080 IDH1KD tx,KB-3-1 tox,KB-V1 MDR tox
O=C1[C@@H]2CSC(c3ccc(Cl)cc3)N2C(=O)N1c1ccccc1 (some centres not stated),/,/,i,i
CC1CC(C)CN(C(=O)c2ccccc2Nc2ccc(SC(F)F)cc2)C1 (configuration not stated),-2%,-14%,?,i
C=C(CN(C)C)C(=O)c1ccc(OC2OC(COC(C)=O)C(OC(C)=O)C(OC(C)=O)C2OC(C)=O)cc1 (configuration not stated),?,4.6µM*,?,?
O=C(N/N=C/c1cccc(Oc2ccc([N+](=O)[O-])cc2[N+](=O)[O-])c1)c1cncc(Br)c1,?,11µM*,i,i
CCOC(=O)C1(Cc2ccc(OC)cc2)CCN(C(=O)c2cccc3nccnc23)CC1,-3%,-2%,i,?
NC(=O)C1C(c2ccccc2)=C1c1ccccc1,1%,6%,i,21µM*
CCC(C)Sc1nc2c(cnn2-c2ccc(C)c(C)c2)c(=O)[nH]1 (configuration not stated),3%,6%,i,i
COc1cc2nc(Nc3ccc(C)c(Cl)c3)nc(N)c2cc1OC,?,13µM*,i,?
COc1cccc(OCCCn2cc(/C=C3/C(=N)N4C=C(C)SC4=NC3=O)c3ccccc32)c1,?,?,i,i
Cc1ccc(-c2ccc(OCC(=O)N3CCOCC3)cc2)cc1,-8%,-14%,i,i
CCN1CCN(C(=S)c2ccc(Cl)c(Cl)c2)CC1,-1%,-1%,i,15µM*
Cc1cc(NC(=O)CSCc2nc(-c3cccc(F)c3)oc2C)no1,-6%,0%,i,i
COc1ccc(-n2c(=O)c3sc4ccccc4c3n(CC(=O)NC3CCCCC3)c2=O)cc1,/,/,i,i
CCOc1ccc(NC(=O)CSc2ccc(-c3ccco3)nn2)cc1,8%,-4%,i,i
CC(C)OC(=O)Nc1ccc(Oc2c(F)c(F)c(F)c(F)c2F)cc1,10%,-7%,i,i
CCc1ccc2occ(CC(=O)Nc3sc4c(c3C(=O)NCCOC)CCCC4)c2c1,/,/,i,i
O=S(=O)(Cc1ccccc1)N1CCC(c2nc(-c3cccs3)no2)CC1,4%,6%,i,21µM*
Cc1ccnc(NC(=S)NC(=O)c2cncc(Br)c2)c1,0%,0%,i,i
O=C(CN1c2ccc(Br)cc2-c2ccccc2S1(=O)=O)N1CCCCC1,/,/,i,i
Cc1ccc(C(C)C)cc1OCCCCN1CCCC1,3%,1%,i,21µM*
CCC(=O)N1c2ccccc2CC1C(=O)NCCCN1CCN(c2cccc(Cl)c2)CC1 (configuration not stated),/,/,i,i
